Experimental data taken from PubChem BioAssay.
Where “and” joins values, the source holds several entries; their conditions need not be identical. Equal entries are not always repeated. Calls of active or inactive are those of the source. Rule as the data show it, unless noted: active = inhibition above about 80%; inactive = the rest.

Tests used:
[1] = LFS_MB_P medulloblastoma growth inhibition, cell-based, chromothripsis tumors, cisplatin or BGB combos (AID 1671449); conditions: LFS_MB_P medulloblastoma cells;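 also: cells exposed for 96 hours; 0% = vehicle DMSO and 100% = killing by high DMSO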
[2] = HDN33 neuroblastoma growth inhibition, cell-based, chromothripsis tumors, cisplatin or BGB combos (AID 1671450); conditions: HDN33 neuroblastoma cells, stronger effect = higher value;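 also: cells exposed to compound for four days; 0% = vehicle DMSO and 100% = cell killing by high DMSO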
[3] = LFS_MB_1R medulloblastoma cell growth inhibition, synergistic combos for chromothripsis tumors, cisplatin or BGB combos (AID 1671452); conditions: LFS_MB_1R medulloblastoma cells, stronger effect = higher value;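 also: cells exposed for 96 hours before readout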
[4] = HTB85 osteosarcoma cell growth inhibition, synergistic combos for chromothripsis tumors, BGB or cisplatin IC20 combos (AID 1671453); conditions: HTB85 osteosarcoma cells, drug combinations, stronger effect = higher value;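 also: cells exposed for 96 hours before readout; 0% = vehicle DMSO and 100% = high DMSO killing control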
[5] = CRL2098 osteosarcoma cell growth inhibition, synergistic combos for chromothripsis tumors, BGB or cisplatin IC20 combos (AID 1671454); conditions: CRL2098 osteosarcoma cells, drug combinations, stronger effect = higher value;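 also: cells exposed for 96 h before readout; 0% = vehicle DMSO and 100% = killing by high DMSO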
[6] = HD-MB03 medulloblastoma cell growth inhibition, synergistic combos for chromothripsis tumors, BGB or cisplatin IC20 combos (AID 1671455; in the data active = inhibition above about 83%;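 also: 0% = vehicle DMSO and 100% = high DMSO as cytotoxic control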); conditions: HD-MB03 medulloblastoma cells, stronger effect = higher value
[7] = UWB1.289 ovarian carcinoma cell growth inhibition, synergistic combos for chromothripsis tumors, BGB or cisplatin combos (AID 1671456); conditions: UWB1.289 ovarian carcinoma cells, stronger effect = higher value;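 also: cells exposed to compound for four days; 0% = vehicle DMSO and 100% = killing by high DMSO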
[8] = LFS_MB_2R medulloblastoma cell growth inhibition, synergistic combos for chromothripsis tumors, cisplatin combos (AID 1671457); conditions: LFS_MB_2R medulloblastoma cells, stronger effect = higher value;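 also: cells exposed to compound for four days before readout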
[9] = MDA-MB-436 breast carcinoma cell growth inhibition, synergistic combos for chromothripsis tumors, BGB or cisplatin combos (AID 1671458; call rule not given here;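 also: cells exposed for 96 hours; 0% = vehicle DMSO and 100% = killing by high DMSO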); conditions: MDA-MB-436 breast carcinoma growth inhibition, drug combinations, stronger effect = higher value
[10] = UWB1.289_BRCA1 ovarian cancer growth, cell-based, BGB or cisplatin combinations (AID 1671459); conditions: UWB1.289 BRCA1 ovarian carcinoma, drug combinations, stronger effect = higher value
[11] = human astrocyte viability loss, single and combined drugs, cytotoxicity control for chromothriptic childhood tumor combination screen, cell-based, BGB or cisplatin IC20 combos (AID 1671460); conditions: Human astrocytes, drug combinations, stronger effect = higher value;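 also: cells exposed to compounds for 96 hours before viability readout; 0% = vehicle and 100% = killing control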
[12] = growth inhibition of BT084 medulloblastoma cells, cell-based, ICGC_MB145, cisplatin and BGB IC40 combos (AID 1671461); conditions: drug combinations, stronger effect = higher value;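 also: cells exposed to drugs for 96 hours; 0% = vehicle DMSO and 100% = high DMSO full killing control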
[13] = growth inhibition of RCMB18 medulloblastoma cells, cell-based, cisplatin and BGB IC40 combos (AID 1671462); conditions: stronger effect = higher value;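 also: cells exposed to compound for four days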
[14] = growth inhibition of CRL1545 osteosarcoma cells, cell-based, cisplatin and BGB IC20 combos (AID 1671464); conditions: stronger effect = higher value;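 also: cells exposed to compound for 96 hours before readout; 0% = vehicle DMSO and 100% = high DMSO killing control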
[15] = hESC survival regulators, cell-based (AID 493140; call rule not given here;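 also: cells exposed to compounds for four days before counting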); conditions: human embryonic stem cell survival screen; stronger effect = higher value
[16] = measured here: combination with BGB IC40, at 0.05 µM
[17] = measured here: with BGB IC20 combination, at 0.5 µM
[18] = measured here: with cisplatin IC20 combination, at 0.5 µM
[19] = measured here: combination with cisplatin, at 0.5 µM
[20] = measured here: combination with cisplatin, at 5 µM

**Q.** With `O=c1[nH]c(=O)n(C2CCCO2)cc1F` (stereo unspecified) as the compound, how does the inhibition ([1]; at 0.5 µM, stronger effect = higher value) read?
**A.** -23.3% (inactive) and -7.12% (inactive)

**Q.** What about the inhibition ([1]; measured here: combination with BGB IC20, at 0.005 µM) of the same compound?
**A.** 1.7% and -19.8%

**Q.** What about the inhibition ([1]; measured here: combination with BGB IC40, at 0.005 µM) of the same compound?
**A.** 22.1% and -46.3%

**Q.** And the inhibition [1, 16]?
**A.** 39.2% and -46.2%

**Q.** What about the inhibition ([1]; measured here: combination with cisplatin, at 0.5 µM, stronger effect = higher value) of the same compound?
**A.** -44.2% and 1.28%

**Q.** What about the inhibition ([1]; measured here: combination with cisplatin, at 5 µM, stronger effect = higher value) of the same compound?
**A.** -1.4% and -18.1%

**Q.** And the inhibition ([2]; BGB combo, at 5 µM)?
**A.** 12.1% and -46.5%

**Q.** What about the inhibition ([2]; at 0.5 µM) of the same compound?
**A.** 9.66% (inactive) and -23% (inactive)

**Q.** What about the inhibition ([2]; cisplatin combo, at 5 µM) of the same compound?
**A.** 10.3% and -19.4%

**Q.** And the inhibition [2, 17]?
**A.** 23.6% and -35.7%

**Q.** And the inhibition [2, 18]?
**A.** 2.46% and -11.5%

**Q.** What about the inhibition ([2]; single agent, at 5 µM) of the same compound?
**A.** -7.16% and -34.9%

**Q.** What about the inhibition ([3]; at 0.5 µM) of the same compound?
**A.** -5.43% (inactive) and -39.4% (inactive)

**Q.** What about the inhibition [3, 16] of the same compound?
**A.** 2.48% and -16.7%

**Q.** What about the inhibition [3, 19] of the same compound?
**A.** -8.32% and -55.8%

**Q.** What about the inhibition [3, 20] of the same compound?
**A.** -0.329% and -28.6%

**Q.** And the inhibition ([4]; at 0.5 µM)?
**A.** 2.38% (inactive) and -13.2% (inactive)

**Q.** What about the inhibition ([4]; measured here: with BGB IC20, at 0.5 µM) of the same compound?
**A.** -7.69% and 6.31%

**Q.** What about the inhibition ([4]; measured here: with BGB IC20, at 5 µM) of the same compound?
**A.** -1.29% and -14.6%

**Q.** What about the inhibition ([4]; measured here: with cisplatin IC20, at 0.5 µM) of the same compound?
**A.** -5.89% and -34.8%

**Q.** What about the inhibition ([4]; measured here: with cisplatin IC20, at 5 µM) of the same compound?
**A.** 2.69% and -26.3%

**Q.** What about the inhibition ([4]; single agent, at 5 µM) of the same compound?
**A.** 15.1% and -15%

**Q.** And the inhibition ([5]; at 0.5 µM)?
**A.** 3.75% (inactive) and -63.9% (inactive)

**Q.** And the inhibition ([5]; measured here: combination with BGB at IC20, at 0.5 µM)?
**A.** 7.31% and -58.1%

**Q.** What about the inhibition ([5]; measured here: combination with cisplatin at IC20, at 0.5 µM) of the same compound?
**A.** 18.7% and -78.1%

**Q.** What about the inhibition ([6]; at 0.5 µM) of the same compound?
**A.** 1.31% (inactive) and -8.99% (inactive)

**Q.** And the inhibition ([6]; measured here: combo with BGB at IC20, at 0.5 µM)?
**A.** -4.63% and -10.8%

**Q.** And the inhibition ([6]; measured here: combo with cisplatin at IC20, at 0.5 µM)?
**A.** 6.01% and -7.71%

**Q.** And the inhibition ([7]; at 0.5 µM)?
**A.** 3.3% (inactive) and -11.4% (inactive)

**Q.** And the inhibition ([7]; measured here: inhibition with BGB combination, at 0.05 µM)?
**A.** 7.79% and -33%

**Q.** And the inhibition ([7]; measured here: inhibition with cisplatin combination, at 0.05 µM)?
**A.** 4.79% and -22.4%

**Q.** And the inhibition ([8]; at 0.5 µM)?
**A.** -0.54% (inactive) and -25.9% (inactive)

**Q.** And the inhibition [8, 19]?
**A.** 8.78% and -21.2%

**Q.** And the inhibition [8, 20]?
**A.** 11.8% and -36.1%

**Q.** And the inhibition ([9]; at 0.5 µM)?
**A.** -0.47% (inactive) and -23.2% (inactive)

**Q.** And the inhibition ([9]; measured here: BGB combination, at 0.5 µM)?
**A.** -3.41% and -22.4%

**Q.** And the inhibition ([9]; measured here: BGB combination, at 5 µM)?
**A.** -17.4% and -31.2%

**Q.** And the inhibition ([9]; measured here: cisplatin combination, at 0.5 µM)?
**A.** 0.87% and -34.6%

**Q.** And the inhibition ([9]; measured here: cisplatin combination, at 5 µM)?
**A.** -5.11% and -24.1%

**Q.** What about the inhibition ([10]; BGB combination, concentration series, at 5 µM) of the same compound?
**A.** 6.02% and -15.3%

**Q.** And the inhibition ([10]; at 0.5 µM)?
**A.** 3.23% (inactive) and -25.5% (inactive)

**Q.** And the inhibition ([10]; cisplatin combination, concentration series, at 5 µM)?
**A.** 12% and 0.169%

**Q.** What about the inhibition ([11]; at 0.5 µM) of the same compound?
**A.** 4.65% (inactive) and -9.75% (inactive)

**Q.** What about the inhibition ([11]; measured here: combo with BGB IC20, at 0.5 µM) of the same compound?
**A.** 0.017% and -11.8%

**Q.** What about the inhibition ([11]; measured here: combo with cisplatin IC20, at 0.5 µM) of the same compound?
**A.** 11% and -8.67%

**Q.** What about the inhibition ([12]; at 0.5 µM) of the same compound?
**A.** 11.3% (inactive) and -10.3% (inactive)

**Q.** What about the inhibition ([12]; cisplatin combination, at 0.5 µM) of the same compound?
**A.** -7.35% and -15%

**Q.** And the inhibition ([12]; cisplatin combination, at 5 µM)?
**A.** -13.3% and -155%

**Q.** And the inhibition ([12]; measured here: BGB IC40 combination 0.05 uM, at 0.05 µM)?
**A.** 5.6% and -35.5%

**Q.** And the inhibition ([12]; single agent, at 5 µM)?
**A.** 10.4% and -13.1%

**Q.** And the inhibition ([13]; at 0.5 µM)?
**A.** 1.7% (inactive) and -8.58% (inactive)

**Q.** What about the inhibition ([13]; cisplatin combo, at 5 µM) of the same compound?
**A.** 12.7% and -18.4%

**Q.** And the inhibition ([13]; measured here: BGB IC40 combination, at 0.05 µM)?
**A.** -6.79% and -15.3%

**Q.** And the inhibition [13, 19]?
**A.** 2.62% and -23%

**Q.** And the inhibition ([13]; single agent, at 5 µM)?
**A.** -0.936% and -12.4%

**Q.** What about the inhibition ([14]; at 0.5 µM) of the same compound?
**A.** -31.3% (inactive) and -16.2% (inactive)

**Q.** And the inhibition [14, 17]?
**A.** -54.2% and -32.2%

**Q.** And the inhibition [14, 18]?
**A.** -19.9% and -9.92%

**Q.** And the inhibition ([14]; single agent, at 0.05 µM)?
**A.** 6.98% and -30.8%

**Q.** What about the inhibition ([14]; single agent, at 5 µM) of the same compound?
**A.** -17.9% and -2.7%

**Q.** For `O=C(c1ccc(OCCN2CCCCC2)cc1)c1c(-c2ccc(O)cc2)sc2cc(O)ccc12`, which survival [15] is on record?
**A.** 4.58 (inactive)
